Experimental data taken from PubChem BioAssay (NCATS).
Inconclusive results are not listed. The source made the active and inactive calls. Calls come from the whole dose curve; as a rule, active = well fitted inhibition curve with a large enough effect; inconclusive = small, poorly fitted or top-dose-only effect; inactive = flat fitted curve, though single readings scatter.

Columns and labels:
[1] = qHTS profiling for inhibitors of Plasmodium falciparum proliferation (AID 504749); note: nearly all actives have a fitted effect of over 60% in size;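 for activity, negative = inhibition: 0% = DMSO vehicle and full inhibition = artemisinin control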; settings: P. falciparum in erythrocytes, SYBR Green DNA, 72 h, at 28.7 µM (top of the series)
In short: (§1)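 P. falciparum-infected erythrocytes (0.3% parasitemia, 2.5% hematocrit) incubated with compound 72 h at 37 C, 5% CO2. Parasite DNA detected by SYBR Green after lysis, overnight at room temperature; normalised to 0.29 uM artemisinin and DMSO.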

3D7 = test: as above; settings: P. falciparum in erythrocytes, SYBR Green DNA, 72 h; series mostly up to 28.7 µM
In short: as §1

7G8 = test: as above; settings: P. falciparum in erythrocytes, SYBR Green DNA, 72 h; series mostly up to 28.7 µM
In short: as §1

AA1029 = test: as above; settings: P. falciparum in erythrocytes, SYBR Green DNA, 72 h; series mostly up to 28.7 µM
In short: as §1

AS120 = test: as above; settings: P. falciparum in erythrocytes, SYBR Green DNA, 72 h; series mostly up to 28.7 µM
In short: as §1

ATS189 = test: as above; settings: P. falciparum in erythrocytes, SYBR Green DNA, 72 h; series mostly up to 28.7 µM
In short: as §1

ATS95 = test: as above; settings: P. falciparum in erythrocytes, SYBR Green DNA, 72 h; series mostly up to 28.7 µM
In short: as §1

C2A = test: as above; settings: P. falciparum in erythrocytes, SYBR Green DNA, 72 h; series mostly up to 28.7 µM
In short: as §1

CP185 = test: as above; settings: P. falciparum in erythrocytes, SYBR Green DNA, 72 h; series mostly up to 28.7 µM
In short: as §1
Potency is the fitted concentration of half-maximal effect.

Cc1cnc(C(=O)NCCc2ccc(S(=O)(=O)NC(=O)NC3CCCCC3)cc2)cn1
inactive: activity, negative = inhibition ([1]; parasite line A) 8.33% | activity, negative = inhibition ([1]; parasite line B) 4.07% | Potency (3D7) | Potency (7G8) | Potency (AA1029) | Potency (AS120) | Potency (ATS189) | Potency (ATS95) | Potency (C2A) | Potency (CP185)

Cc1ccc(-c2cc(C(F)(F)F)nn2-c2ccc(S(N)(=O)=O)cc2)cc1
inactive: Potency (CP185)

CN(C)CCCN1c2ccccc2CCc2ccc(Cl)cc21
inactive: activity, negative = inhibition ([1]; parasite line A) -15.4% | activity, negative = inhibition ([1]; parasite line B) -29.1% | Potency (3D7) | Potency (C2A) | Potency (CP185)
active: Potency (7G8) 5010 nM

O=C(Nc1ccc([N+](=O)[O-])cc1Cl)c1cc(Cl)ccc1O
inactive: Potency (C2A) | Potency (CP185)
active: Potency (3D7) 1780 nM | Potency (7G8) 891 nM | Potency (AS120) 794 nM
